BoNT A protease: inhibitors of Botulinum neurotoxin A light chain protease. multiplex microsphere protease substrate cleavage, flow cytometry. inhibition, % at 10 µM. AID 588499. actives 0.17% (n = 360,000); in the data active = inhibition above about 30%
BoNT F protease: inhibitors of Botulinum neurotoxin F light chain protease. AID 588497. inhibition, % at 10 µM. actives 0.22% (n = 360,000). Multiplex microsphere protease cleavage assay, flow cytometry; in the data active = inhibition above about 35%, passing the limit was not always enough
GDH-TPI counter-1: inhibits GDH-TPI coupling enzymes, artifact for Mtb FBA screen; GDH-TPI coupled enzyme counterscreen, NADH absorbance; actives 1.2% (n = 360,000); inhibition, % at 4.8 µM; AID 588335; in the data active = inhibition above about 30%
Autofluor counter: compound fluorescence in toxin protease inhibitor counterscreen. compound autofluorescence counterscreen, microsphere flow cytometry; hits give high values. fluorescence intensity (test concentration not listed). actives 3.1% (n = 360,000); in the data active = fluorescence intensity above about 16000
Anthrax LF prot: anthrax lethal factor protease inhibition; P15917; multiplex microsphere protease cleavage assay, LF; inhibition, % at 10 µM; actives 0.12% (n = 360,000); in the data active = inhibition above about 30%
FBA Mtb inh: inhibitors of M. tuberculosis fructose-bisphosphate aldolase; P9WQA3; actives 2.3% (n = 360,000); purified M. tuberculosis FBA, fluorescence read-out; inhibition, % at 1 µM
Target sequence (P9WQA3 whole entry, looked up): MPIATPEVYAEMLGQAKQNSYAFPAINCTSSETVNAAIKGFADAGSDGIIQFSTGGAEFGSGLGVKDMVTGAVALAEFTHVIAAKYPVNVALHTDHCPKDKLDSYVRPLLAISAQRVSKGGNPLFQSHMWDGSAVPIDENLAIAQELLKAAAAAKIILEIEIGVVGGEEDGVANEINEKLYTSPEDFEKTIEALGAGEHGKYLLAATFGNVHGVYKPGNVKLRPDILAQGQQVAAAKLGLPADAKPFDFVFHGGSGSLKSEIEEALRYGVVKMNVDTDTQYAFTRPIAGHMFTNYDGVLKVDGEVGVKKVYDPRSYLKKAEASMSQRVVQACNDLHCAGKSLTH
Mtb FBA confirm: confirmation of M. tuberculosis fructose-bisphosphate aldolase inhibitors | shares compounds with FBA Mtb inh | purified M. tuberculosis FBA, fluorescence read-out | inhibition, % at 1 µM | actives 78% (n = 5,600) | AID 651616
GDH-TPI counter-2: inhibits GDH-TPI coupling enzymes, flagging Mtb FBA hits; actives 81% (n = 5,600); inhibition, % at 1 µM; GDH-TPI coupled enzyme counterscreen, fluorescence; shares compounds with FBA Mtb inh; in the data active = inhibition above about 10%
Large screens that a line does not name were inactive (follow-up assays come after a bar, where shown). Compounds with a hit are over-represented: about 6.6% of the library has one in this group of screens. Rule as the data show it, unless noted: active = inhibition above about 27%; inactive = the rest.

COc1ccc(OC)c(NC(=O)C2CC(C)=C(C)CC2C(=O)O)c1 (centres undefined)	none
O=C(CCC(=O)N/N=C/c1c[nH]c2ccccc12)NCc1ccccc1	none
CCCCNC(=O)C[C@@H]1C[C@@]2(C(=O)OCC)CCCC=C2N(Cc2ccc3c(c2)OCO3)C1=O	none (no result: GDH-TPI counter-1, FBA Mtb inh)
CC(=O)N1CCN(c2nc(CC(C)C)c3c(c2C#N)CCC3)CC1	FBA Mtb inh 38 | Mtb FBA confirm 48 | GDH-TPI counter-2 35
CCN(CC)S(=O)(=O)c1ccc(C(=O)OCC(=O)Nc2ccc(-c3nc4ccc(C)cc4s3)cc2)cc1	FBA Mtb inh 28 | Mtb FBA confirm inactive | GDH-TPI counter-2 inactive
COc1ccc(C2=NN(c3nc(C(=O)O)cs3)C(O)(C(F)(F)F)C2)c(OC)c1 (centres undefined)	FBA Mtb inh 52.7 | Mtb FBA confirm 79.0 | GDH-TPI counter-2 60.5
Cc1cc(=O)oc2cc(OC(C)C(=O)O)c(Cl)cc12 (centres undefined)	FBA Mtb inh 32 | Mtb FBA confirm inactive | GDH-TPI counter-2 inactive
Cc1ccccc1C(=O)Nc1cccc(C(=O)N/N=C/c2cc(Cl)cc([N+](=O)[O-])c2O)c1	none
COCCNC(=S)N(CCO)Cc1cc2cc3c(cc2[nH]c1=O)OCO3	FBA Mtb inh 31 | Mtb FBA confirm 122 | GDH-TPI counter-2 92
O=C(N/N=C/c1cc2c(cc1[N+](=O)[O-])OCO2)c1ccc2c(c1)OCO2	none
O=C(CSc1nnc2ccccn12)NNC(=O)c1ccc(Br)cc1	none
Cc1ccc(NC(=O)CCCCCN2C(=O)[C@@H]3Cc4ccccc4CN3C2=O)cc1	FBA Mtb inh 53 | Mtb FBA confirm inactive | GDH-TPI counter-2 inactive
O=C(NCc1ccccc1F)C1CCCN(C(=O)Nc2ccccc2)C1 (centres undefined)	none
NC(=O)NC(CC(=O)OCC(=O)Nc1nnc(-c2ccccc2)o1)c1ccc(Cl)cc1 (centres undefined)	none
CN(C)/C=N/c1nc2nccc(-c3ccc(F)cc3)n2n1	FBA Mtb inh 88 | Mtb FBA confirm 62 | GDH-TPI counter-2 56
Cc1cc(NC(=O)CSc2ncccc2C(=O)O)no1	none
COc1ccc(CCN(C)Cc2c(O)ccc3ccccc23)cc1OC	none
COc1ccc2c(c1)NP(=S)(c1ccccc1)N2C (centres undefined)	FBA Mtb inh 27 | Mtb FBA confirm 67 | GDH-TPI counter-2 55
O=C(Nc1ccc(Cl)cn1)c1cc(S(=O)(=O)N2CCCCC2)ccc1Cl	FBA Mtb inh 77.2 | Mtb FBA confirm inactive | GDH-TPI counter-2 inactive
CCOC(=O)[C@]12CCCC=C1N(Cc1cccc3ccccc13)C(=O)[C@H](CC(=O)N1CCCCC1)C2	none (no result: GDH-TPI counter-1, FBA Mtb inh)
COc1ccc(CNC(=S)Nc2ccc3nc(N4CCOCC4)cc(C)c3c2)cc1	FBA Mtb inh 31.2 | Mtb FBA confirm 32.9 | GDH-TPI counter-2 27.7
c1ccc2sc(NC3=NCN(C4CCCCC4)CN3)nc2c1	none
CCOCCCNC(=O)c1cc2c(=O)[nH]c3ccccc3c2s1	FBA Mtb inh 71 | Mtb FBA confirm active | GDH-TPI counter-2 active
CCOc1ccccc1-n1c(O)c(C=Nc2c(C)n(C)n(-c3ccccc3)c2=O)c(=O)[nH]c1=O	none
Cc1cccc(NC(=O)CNC(=O)COc2ccc(-c3ccc(C#N)cc3)cc2)c1C	FBA Mtb inh 28.8 | Mtb FBA confirm 100.6 | GDH-TPI counter-2 79.8
C=CCOC(=O)COc1ccc2c3c(c(=O)oc2c1)CCCC3	FBA Mtb inh 40 | Mtb FBA confirm 62 | GDH-TPI counter-2 41
CC(Oc1ccc2c3c(c(=O)oc2c1)CCCC3)C(=O)NCc1ccccn1 (centres undefined)	FBA Mtb inh 79.5 | Mtb FBA confirm 31.4 | GDH-TPI counter-2 16.1
COc1ccccc1NCCC(=O)OCC(=O)Nc1ccccc1Cl	none
CC(OC(=O)c1ccccc1NCc1ccco1)C(=O)Nc1ncc(Cl)cc1Cl (centres undefined)	FBA Mtb inh 57 | Mtb FBA confirm inactive | GDH-TPI counter-2 inactive
COc1ccc(OC)cc1	none

Screening results as filed in PubChem BioAssay.
